The list is not random: actives were taken first. Their share in the collection is about 1.1%.
MEP2 TOR yeast = modulators of MEP2-GFP levels in yeast, primary screen, S. cerevisiae, multiplex flow cytometry, MLPCN library; S. cerevisiae MEP2-GFP strain, 3 h; 100% = DMSO control level; GFP response vs DMSO, % at 10 µM; actives 0.51% (n = 330,000);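 active means GFP response versus DMSO above a set limit, roughly screen mean plus 3 SD, cut at about 180% in these data; inconclusive means fewer than 70 cells counted for a yeast strain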;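 further: median GFP fluorescence of the barcode-gated MEP2-GFP cells per well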
AGP1-GFP MLPCN = modulators of AGP1-GFP expression in yeast TOR pathway, primary screen, cell-based, multiplex flow cytometry, S. cerevisiae, MLPCN library; actives 0.02% (n = 320,000); 3 h; GFP as percent of DMSO wells; GFP response vs DMSO, % at 10 µM;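 active means GFP response relative to DMSO above a set limit, near screen average plus 3 SD, cut at about 150% in these data; inconclusive means fewer than 70 cells counted for the yeast strain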;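 further: median GFP channel fluorescence of the gated AGP1 strain per well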
VLA-4 inh = inhibition in human VLA-4 binding assay, primary screen, VLA-4 allosteric modulator project, MLPCN library, flow cytometry, VLA-4 expressing cells; AID 2557, 2010; Integrin alpha-4 (Homo sapiens), P13612; ligand binding flow cytometry; actives 0.2% (n = 330,000); inhibition, % (about 7 µM as worked out from the volumes in the protocol); in the data active means inhibition above about 50%
Target sequence (P13612 whole entry, looked up): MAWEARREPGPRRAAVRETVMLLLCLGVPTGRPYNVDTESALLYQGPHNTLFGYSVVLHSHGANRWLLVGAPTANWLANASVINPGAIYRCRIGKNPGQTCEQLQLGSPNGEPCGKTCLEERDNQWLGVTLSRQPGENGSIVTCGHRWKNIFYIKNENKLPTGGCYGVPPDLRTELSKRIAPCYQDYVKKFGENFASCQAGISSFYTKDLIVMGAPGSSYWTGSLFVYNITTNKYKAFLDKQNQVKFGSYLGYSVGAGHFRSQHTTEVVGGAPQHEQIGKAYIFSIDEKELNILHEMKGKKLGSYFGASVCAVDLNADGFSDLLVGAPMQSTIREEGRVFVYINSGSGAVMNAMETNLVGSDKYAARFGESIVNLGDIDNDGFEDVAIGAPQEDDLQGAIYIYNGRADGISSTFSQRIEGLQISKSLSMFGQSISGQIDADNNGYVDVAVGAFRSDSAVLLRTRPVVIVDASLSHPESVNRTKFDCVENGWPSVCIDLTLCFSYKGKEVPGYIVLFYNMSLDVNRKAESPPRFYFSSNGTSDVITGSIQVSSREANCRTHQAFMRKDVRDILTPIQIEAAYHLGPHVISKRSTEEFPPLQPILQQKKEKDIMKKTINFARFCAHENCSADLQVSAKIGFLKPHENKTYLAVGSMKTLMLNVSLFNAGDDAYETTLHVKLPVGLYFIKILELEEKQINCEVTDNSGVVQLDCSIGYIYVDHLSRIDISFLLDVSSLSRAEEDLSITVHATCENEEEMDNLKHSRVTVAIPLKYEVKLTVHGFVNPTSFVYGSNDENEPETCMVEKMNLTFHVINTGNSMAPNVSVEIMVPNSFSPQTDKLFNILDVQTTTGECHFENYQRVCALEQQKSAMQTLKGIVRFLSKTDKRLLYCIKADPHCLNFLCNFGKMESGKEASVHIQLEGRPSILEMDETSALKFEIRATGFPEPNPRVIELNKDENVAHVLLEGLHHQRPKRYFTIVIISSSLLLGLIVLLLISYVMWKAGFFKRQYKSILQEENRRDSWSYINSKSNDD
RPL19A-GFP yeast = RPL19A-GFP expression modulators in yeast, primary screen, cell-based, S. cerevisiae, multiplex flow cytometry, MLPCN. S. cerevisiae RPL19A-GFP strain, 3 h; hits give low values. actives 0.3% (n = 330,000). percent response vs DMSO, % at 10 µM;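 active means percent response vs DMSO below 50%; inconclusive means fewer than 70 events counted for the yeast strain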;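 further: median channel GFP fluorescence of the barcoded RPL19A-GFP strain; ratio of sample median GFP to plate DMSO average so 100% = DMSO; lower means less RPL19A-GFP as with rapamycin TOR inhibition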
LAP4-GFP MLPCN = modulators of LAP4-GFP expression in yeast, primary screen, S. cerevisiae, multiplex flow cytometry, MLPCN library; 3 h; median GFP as percent of DMSO wells; AID 2023, 2009; actives 0.34% (n = 320,000); GFP response vs DMSO, % at 10 µM;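 active means GFP response vs DMSO above a set limit, about the screen mean plus 3 SD, cut at about 150% in these data; inconclusive means under 70 cell events counted for the yeast strain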
CIT2 TOR yeast = modulators of CIT2-GFP expression in yeast, primary screen, S. cerevisiae, GFP fusion, multiplex flow cytometry, MLPCN library; actives 0.065% (n = 320,000); AID 2029, 2009; GFP response vs DMSO, % at 10 µM; S. cerevisiae CIT2-GFP strain, 3 h; 100 means same as DMSO wells;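 active means GFP response relative to DMSO above a set limit, near the screen mean plus 3 SD, cut at about 150% in these data; inconclusive means Fewer than 70 cells measured for a yeast strain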;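 further: ratio of well median GFP fluorescence to mean of DMSO wells on the plate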
* = called active by the depositor; u = inconclusive; x = no result shown; [ ] = remark or other dose.

SMILES	MEP2 TOR yeast	AGP1-GFP MLPCN	VLA-4 inh	RPL19A-GFP yeast	LAP4-GFP MLPCN	CIT2 TOR yeast
O=C(Nc1ccc(S(=O)(=O)Nc2cnc3ccccc3n2)cc1)c1ccc(Cl)c([N+](=O)[O-])c1	112.6	102.8	1.7	101.3	97.4	104.6
Cc1ccc(NC(=O)/C(C#N)=C/c2ccc(C)s2)c(C)c1	467.7*[may fluoresce violet]	u	-67.3	55.8	114.6	u
COc1ccccc1NS(=O)(=O)c1c(C)[nH]c(C)c1C(=O)N1CCCC1	97.3	97.0	24.8	97.0	90.1	99.3
O=C(NC1CCCCCC1)c1ccc(N2CCCC2=O)cc1	102.7	104.1	0.1	101.9	105.3	104.1
COc1ccccc1CNC(=O)COC(=O)C12CC3CC(CC(O)(C3)C1)C2	100.0	93.1	19.2	96.4	103.7	94.2
COc1ccc(Cl)cc1NC(=O)CN(C)C1CCS(=O)(=O)C1 (configuration not stated)	102.4	106.2	1.5	101.0	109.8	96.7
Cc1c(NC(=O)C(C)OC(=O)c2cc(Cl)ccc2O)c(=O)n(-c2ccccc2)n1C (configuration not stated)	102.7	92.5	-3.9	105.5	85.4	115.8
CCOC(=O)c1c(NC(=O)COC(=O)c2nc(Cl)ccc2Cl)sc(C(=O)N(C)C)c1C	92.6	97.1	-2.2	91.7	96.0	92.4
COc1ccc(NC(=O)CN(C)S(=O)(=O)c2cnc[nH]2)cc1OC	120.8	u	6.0	24.6*[may fluoresce violet]	77.3	u
CC(C)(C)NC(=O)[C@]1(C)CCC[C@@]2(C)C3CC[C@@]4(C)C[C@]3(CCC21)CC4=O (some centres not stated)	89.3	69.1	15.7	92.2	95.8	86.4
COc1ccccc1NC(=O)CC1C(=O)NCCN1C(=O)Nc1ccc(Cl)c(Cl)c1 (configuration not stated)	470.1*[may fluoresce violet]	21.7	18.6	67.5	86.6	u
O=C(NCC1CCCO1)C1CC(=O)N(c2ccccc2)C1 (configuration not stated)	96.8	103.1	-8.3	101.8	98.0	103.7
CN1/C(=C\C(=O)c2cccc(S(=O)(=O)N3CCCCC3)c2)C(C)(C)c2ccccc21	156.9	109.4	5.2	116.0	120.9	162.1*
CC1(C)CC(=O)C2=C(C1)NC(=O)NC2c1ccccc1 (configuration not stated)	85.7	84.1	-9.1	94.1	80.3	81.0
O=C(Cn1c(=O)cnc2ccccc21)NC1CCC(O)CC1 (configuration not stated)	121.7	u	-15.7	46.7*[may fluoresce violet]	65.5	u
Cc1ccc(Cn2c(=N)c(C(=O)NCC3CCCO3)cc3c(=O)n4ccccc4nc32)cc1 (configuration not stated)	102.0	90.5	-5.8	99.9	110.5	104.8
O=C(CCl)c1ccc2c(c1)CCN2C(=O)C1CC1	94.6	107.7	32.3	102.6	159.4*	81.9
CCOC(=O)c1c(O)c2ccccc2n(-c2ccccc2)c1=O	217.9*[may fluoresce violet]	u	-7.3	58.1	100.4	u
Cc1ccc2c(c1)c1c(n2CC(O)CNC(CO)(CO)CO)CCCC1 (configuration not stated)	105.3	98.5	5.5	94.3	97.8	98.0
Clc1ccc(OCCSc2nnnn2C2CCCCC2)cc1	236.1*[may fluoresce violet]	x	10.1	57.1	102.0	u
CCOC(=O)c1c(C)[nH]c(C(=O)COC(=O)CCSc2ccccc2)c1C	97.3	89.7	-36.5	93.3	92.2	89.5
O=C1/C(=C/c2ccncc2)SC(=S)N1Cc1ccccc1	94.1	98.8	1.7	94.7	109.9	96.4
CCCCOc1ccc(C2OC34CCCCC3C(C#N)(C#N)C2(C#N)C(=N)O4)cc1 (configuration not stated)	103.9	104.2	-3.1	101.6	92.0	98.8
COc1cccc(C(=O)N/N=C(\CC(C)C)c2ccccc2)c1	183.1*	97.0	-4.0	102.8	102.5	107.6
C[C@H](CO)N1C[C@H](C)[C@@H](CN(C)S(=O)(=O)c2cccs2)Oc2c(NS(=O)(=O)c3ccccc3)cccc2C1=O	x	x	-5.8	x	x	x
SMILES	MEP2 TOR yeast	AGP1-GFP MLPCN	VLA-4 inh	RPL19A-GFP yeast	LAP4-GFP MLPCN	CIT2 TOR yeast
O=C(COC(=O)c1nc(Cl)ccc1Cl)NC(=O)c1ccccc1	102.5	96.1	9.3	95.7	99.9	96.7
COc1cccc(C(=O)NCC(=O)N2CCC(C)CC2)c1	184.4*[may fluoresce violet]	21.9	13.5	45.3*[may fluoresce violet]	95.1	u
O=C(C1CC1)N1CCc2cc(Br)cc(S(=O)(=O)N3CCOCC3)c21	214.1*[may fluoresce violet]	u	25.1	17.9*[may fluoresce violet]	78.1	u
Cc1ccc(S(=O)(=O)N2CCCC(C(=O)NCC3CCCO3)C2)cc1 (configuration not stated)	274.0*[may fluoresce violet]	14.8	-1.0	61.5	91.1	u
COc1cccc(CNC(=O)Cn2ccc3cc(S(=O)(=O)N4CCCCCC4)ccc32)c1	103.7	102.7	-0.5	98.8	93.6	105.9
CCOC(=O)c1ccc(N2C=C(C(=O)OC)C(c3ccc(OC)c(O)c3)C(C(=O)OC)=C2)cc1	769.1*[may fluoresce violet]	18.4	-7.2	49.1*[may fluoresce violet]	72.4	u
O=C1C2CCCN2C(=O)N1CCCN1CCN(c2ccc([N+](=O)[O-])cc2)CC1 (configuration not stated)	112.9	99.7	7.5	107.6	101.0	106.7
Cc1ccc(S(=O)(=O)N2CCC(C(=O)OCC(=O)NCc3cccc(Cl)c3)CC2)cc1C	101.2	102.3	-2.4	97.5	101.1	92.8
CCCCNc1c(-c2ccc(SC(C)CC)cc2)nc2ccccn12 (configuration not stated)	91.0	82.6	30.1	84.6	161.9*	78.4
CCN(CC)CCNC(=O)Cn1c(-c2ccccn2)nc2ccccc21	179.7*	103.3	6.8	98.9	144.0	127.9
COc1ccc(C(=O)N/C(=C\c2cn(C)c3ccccc23)C(=O)NCCCn2ccnc2)cc1	181.4*[may fluoresce violet]	u	3.3	60.6	91.4	u
CCOC(=O)c1cnn(-c2nc(SC)nc3sc4c(c23)CCCC4)c1N	187.2*[may fluoresce violet]	x	-11.8	72.5	100.5	u
C=C1/C=C(\C)[C@](C)(O)C[C@H](O)CC(=O)[C@H](O)[C@@H](O)[C@H](C)C[C@H](C)OC(=O)/C(C)=C/CC/C=C/[C@@H]2O[C@H]2C[C@H](C)C1	95.3	91.4	24.4	94.9	114.8	90.5
Cc1ccc(C(=O)N/C(=C\c2cn(C)c3ccccc23)C(=O)NCCCN2CCOCC2)cc1	259.6*[may fluoresce violet]	u	32.1	40.4*[may fluoresce violet]	46.4	u
O=C(NCCO)Nc1ccc2nsnc2c1	100.1	89.6	4.5	103.6	88.7	100.9
Cc1cc(=O)oc2cc(OCC(=O)OCC(=O)Nc3c(C)n(C)n(-c4ccccc4)c3=O)ccc12	98.0	97.5	13.0	99.1	97.6	92.9
CCCC1(C(=O)OC)NC(c2ccco2)C2C(=O)N(c3ccc(C)cc3)C(=O)C21 (configuration not stated)	333.4*[may fluoresce violet]	u	5.0	36.9*[may fluoresce violet]	90.7	x
Cn1c(=O)cc(SCC(=O)NCC2COc3ccccc3O2)c2ccccc21 (configuration not stated)	397.1*[may fluoresce violet]	22.1	18.3	63.1	78.2	u

From PubChem
